Shn3 3UTR inh: reduction of Shn3 3'UTR firefly luciferase signal, primary screen, Schnurri-3 inhibitor project, cell-based, Clone20 osteoblasts, set 2. Clone20 osteoblast Shn3 3'UTR firefly luciferase, 24 h. inhibition, % at 12.5 µM. 0.52% of 360,000 active. AID 588674, 2011;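 active = mean inhibition of at least 75% with every replicate also reaching 75%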;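 note: 0% = median of neutral control wells and 100% = pilot-screen positive control compound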
HIF-2a inh: HIF-2a reporter inhibitors, primary screen, luminescence, 786-0 RCC cells; AID 624352, 2012; 0.72% of 360,000 active; inhibition, % at 18.8 µM; 786-0 RCC cells HIF-2a reporter, luciferase luminescence, overnight;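 active = inhibition of the luminescence signal of 40% or more relative to plate controls, in a single-dose primary screen at 18.75 µM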
KKLEB cytotox: cytotoxicity in KKLEB CF airway cells, primary screen, cytotoxicity control for CF NF-kB inhibitor project, cell-based, uHTS, fluorescence assay plates; 0.36% of 360,000 active; KKLEB CF airway cells viability, ATPlite luminescence, overnight; active compounds read low; cells stimulated with P. aeruginosa culture filtrate; activity change (cytotoxicity), % at 5 µM;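 active = corrected activity change at or below -50% at 5 µM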
TRPM1 prom inh: inhibitors of MITF-dependent TRPM1 promoter reporter, primary screen, cell-based, SK-MEL-5, single point, luciferase; SK-MEL-5 TRPM1 promoter luciferase, 24 h; 0.83% of 330,000 active; inhibition, % at 12.5 µM;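 active = mean inhibition across replicates of 60% or more, whatever share of single replicates reaches that level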
Peg3 promoter: Peg3 promoter-driven luciferase inhibitors, primary screen, cell-based, HeLa, luciferase luminescence. 1.7% of 360,000 active. AID 588405, 2011. inhibition, % at 20 µM. HeLa PEG-Prom luciferase reporter, overnight;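 active = inhibition of at least 50% at 20 µM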
CF NFkB block: inhibitors of PAF-induced NF-kB signaling, primary screen, cell-based, GFP fluorescence, uHTS. KKLEB NF-kB-GFP reporter, GFP fluorescence overnight. inhibition, % at 5 µM. 0.86% of 360,000 active;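 active = at least 50% inhibition at 5 µM, scaled per plate between neutral and stimulator controls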;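 note: PAF is a Pseudomonas aeruginosa culture filtrate used as stimulus; plate controls were PAF-stimulated DMSO wells for no effect and unstimulated DMSO wells for full effect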
* = called active by the depositor. Compounds with a hit are over-represented: about 2.8% of the library has one in this group of screens.

For Cc1ccc(C(=O)Sc2cccccc2=O)cc1 the results were Shn3 3UTR inh 96*, HIF-2a inh 29, KKLEB cytotox -17, TRPM1 prom inh 83*, Peg3 promoter 103* and CF NFkB block -6.
For O=C(CCl)Nc1c(C(=O)Nc2ccc3c(c2)OCCO3)oc2ccccc12 the results were Shn3 3UTR inh 95*, HIF-2a inh -52, KKLEB cytotox -31, TRPM1 prom inh -14, Peg3 promoter 98* and CF NFkB block 20.
Screening O=C1c2cccc3cccc(c23)C(=O)N1CCO returned Shn3 3UTR inh 12, HIF-2a inh -5, KKLEB cytotox 3, Peg3 promoter -9 and CF NFkB block -21.
CCOC(=O)N1CCN(S(=O)(=O)/C=C/c2ccccc2)CC1 was read as Shn3 3UTR inh -4, HIF-2a inh 12, KKLEB cytotox 13, TRPM1 prom inh -3, Peg3 promoter 12 and CF NFkB block 2.
`Cn1c(=O)c2[nH]c(CCCCCCCCc3nc4ccccc4[nH]3)nc2n(C)c1=O` gave Shn3 3UTR inh 86*, HIF-2a inh 0, KKLEB cytotox -14, TRPM1 prom inh 3, Peg3 promoter 23 and CF NFkB block 16.
For COc1cc2c(cc1NC(=O)CSc1nc3cc(Cl)ccc3s1)oc1ccccc12 the results were Shn3 3UTR inh 12, HIF-2a inh 4, KKLEB cytotox -60*, TRPM1 prom inh 2, Peg3 promoter 12 and CF NFkB block 39.
Cc1cnn(C(=O)c2cc(-c3ccccn3)nc3ccc(Cl)cc23)c1 was read as Shn3 3UTR inh -11, HIF-2a inh 11, KKLEB cytotox 3, TRPM1 prom inh 22, Peg3 promoter 4 and CF NFkB block -1.
COc1ccc(N2C(=O)C(Cl)=C(Oc3cccc(OC)c3)C2=O)cc1 was read as Shn3 3UTR inh 36, HIF-2a inh 93*, KKLEB cytotox 4, TRPM1 prom inh 24, Peg3 promoter 107* and CF NFkB block 12.
CCC(C)n1c(=S)[nH]c2c(sc3ccc([N+](=O)[O-])cc32)c1=O (stereo not drawn) was read as Shn3 3UTR inh 18, HIF-2a inh 4, KKLEB cytotox -50, TRPM1 prom inh 12, Peg3 promoter 10 and CF NFkB block 54*.
COc1ccccc1C(=O)NN=C1CCN(Cc2ccccc2)CC1 was read as Shn3 3UTR inh 28, HIF-2a inh 9, KKLEB cytotox -9, TRPM1 prom inh 1, Peg3 promoter 3 and CF NFkB block 10.
COc1ccc([C@@H]2CC(=O)c3c(O)cc(O)cc3O2)cc1O was read as Shn3 3UTR inh -55, HIF-2a inh -62, KKLEB cytotox -5, TRPM1 prom inh -47, Peg3 promoter -173 and CF NFkB block 22.
Cc1ccc(OCCC(=O)OCC(=O)NC2CCS(=O)(=O)C2)cc1 (stereo not drawn) was read as Shn3 3UTR inh -19, HIF-2a inh -1, KKLEB cytotox -1, TRPM1 prom inh 6, Peg3 promoter 4 and CF NFkB block 0.
Screening CCCN(CC(=O)Nc1ccccc1C)C(=O)COc1c(C)cccc1C returned Shn3 3UTR inh -20, HIF-2a inh -12, KKLEB cytotox -7, TRPM1 prom inh 3, Peg3 promoter 2 and CF NFkB block 4.
Screening Cc1ccc([N+](=O)[O-])cc1N=Nc1c(-c2ccc([N+](=O)[O-])cc2)[nH]n(C(N)=S)c1=O returned Shn3 3UTR inh 54, HIF-2a inh -29, KKLEB cytotox -44, TRPM1 prom inh 64*, Peg3 promoter 48 and CF NFkB block -27.
`CCCCNC(=O)O/N=C(\N)CS(=O)(=O)C(C)(C)C` gave Shn3 3UTR inh 8, HIF-2a inh 10, KKLEB cytotox 9, TRPM1 prom inh 6, Peg3 promoter 9 and CF NFkB block -2.
`CC(C)CC(N)c1csc(Nc2ccccn2)n1` (stereo not drawn) gave Shn3 3UTR inh 0, HIF-2a inh -40, KKLEB cytotox -11, Peg3 promoter -17 and CF NFkB block 25.
Screening COc1ccc(/C(C)=N/OCC(=O)N=Nc2c(O)[nH]c3ccc(Br)cc23)cc1 returned Shn3 3UTR inh 9, HIF-2a inh -10, KKLEB cytotox -53*, TRPM1 prom inh -3, Peg3 promoter 3 and CF NFkB block 47.
For CC1=C(CC(=O)NCC(=O)NCC(=O)O)c2cc(F)ccc2/C1=C/c1ccc(S(C)=O)cc1 (stereo not drawn) the results were Shn3 3UTR inh -4, HIF-2a inh 18, KKLEB cytotox -5, TRPM1 prom inh 0, Peg3 promoter 22 and CF NFkB block -3.
O=C(Nc1ccc(-c2nc3ccccc3s2)cc1)C1=COCCO1 was read as Shn3 3UTR inh 70, HIF-2a inh 16, KKLEB cytotox -53*, TRPM1 prom inh 43, Peg3 promoter 19 and CF NFkB block -14.
`O=C(NCc1ccccc1Cl)c1ccc(S(=O)(=O)N2CCCC2)cc1` gave Shn3 3UTR inh -7, HIF-2a inh 16, KKLEB cytotox -11, TRPM1 prom inh -1, Peg3 promoter 52* and CF NFkB block 9.
CCCCN(C(=O)c1cc(CC)c(C)s1)c1c(N)n(CCC)c(=O)[nH]c1=O was read as Shn3 3UTR inh 5, HIF-2a inh 8, KKLEB cytotox 15, TRPM1 prom inh -4, Peg3 promoter 7 and CF NFkB block -19.
O=[N+]([O-])c1ccc(-c2c(O)c3ccccc3c3nc4ccccc4nc23)cc1 was read as Shn3 3UTR inh 8, HIF-2a inh -3, KKLEB cytotox -9, TRPM1 prom inh 7, Peg3 promoter 52* and CF NFkB block 42.
`COc1ccccc1-c1cc(C(=O)NC2CCN(C)CC2)c2ccc(Cl)c(C)c2n1` gave Shn3 3UTR inh 20, HIF-2a inh 7, KKLEB cytotox -32, TRPM1 prom inh 8, Peg3 promoter 105* and CF NFkB block 13.
Cc1cc(=O)oc2cc(NC(=O)C(C)N3C(=O)C4CCCCC4C3=O)ccc12 (stereo not drawn) was read as Shn3 3UTR inh -4, HIF-2a inh -2, KKLEB cytotox 12, TRPM1 prom inh -3, Peg3 promoter -12 and CF NFkB block 12.
`O=C(CSc1nc2c(c(=O)n1-c1ccc(Br)cc1)SCC2)NCc1ccco1` gave Shn3 3UTR inh 92*, HIF-2a inh 16, KKLEB cytotox 7, TRPM1 prom inh 8, Peg3 promoter 13 and CF NFkB block -5.

Source: PubChem (several laboratories)
